# PNC assembly inh = inhibitors of perinucleolar compartment assembly; PC3M PTB-GFP, PNC prevalence imaging, 16 h; stronger effect = lower value; activity change (PNC), negative = inhibition, % at 10 µM; 140,000 tested, 3.1% active;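 active = readout at or below -70, meaning at least 70% loss of cells showing the perinucleolar compartment, a nuclear body marking cancer cells; inconclusive = readout between -30 and a set limit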
#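 Read-out is percentage of cells bearing a perinucleolar compartment, from automated 20x imaging of fixed, Hoechst-stained PC3M PTB-GFP cells. Cells were seeded 4 h, then exposed 16 h to compound (23 nl of library stock) in duplicate plates.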
# ALDH1A1 inh = inhibitors of human aldehyde dehydrogenase 1A1; AID 1030; P00352; 220,000 tested, 7.3% active; Potency, µM (series often up to 75.3 µM), hits mostly inhibitors; Purified ALDH1A1, NADH fluorescence, propionaldehyde substrate
# HPGD inh = HPGD (human) dehydrogenase inhibition. P15428. purified HPGD, NADH fluorescence kinetic, PGE2 substrate. Potency, µM, hits mostly inhibitors. 150,000 tested, 4.3% active. AID 894
# Target sequence (P15428 whole entry, looked up): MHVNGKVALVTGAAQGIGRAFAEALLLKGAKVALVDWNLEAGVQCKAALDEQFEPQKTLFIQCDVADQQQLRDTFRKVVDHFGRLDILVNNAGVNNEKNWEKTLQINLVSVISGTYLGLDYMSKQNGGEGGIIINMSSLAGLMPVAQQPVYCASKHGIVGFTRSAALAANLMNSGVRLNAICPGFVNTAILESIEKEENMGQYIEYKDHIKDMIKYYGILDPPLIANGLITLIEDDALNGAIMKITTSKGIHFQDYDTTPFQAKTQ
#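 NADH formation kinetics: reaction with 30 uM PGE2 and 1 mM NAD+ (final), 20 nM enzyme, Tris-HCl pH 8 with Tween 20, after 15 min compound preincubation at room temperature. Fluorescence change, last versus first of five reads.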
# A number is an active result; n = inactive; u = inconclusive; x = no result shown; [ ] = another dose, or the depositor's remark. Sampled rows, rich in hits. Any-hit rate of the full collection: about 11%. Unless noted, calls follow the shape of the dose curve; as a rule, active = well fitted inhibition curve with a large enough effect (not every such curve was filed as active); inconclusive = small, poorly fitted or top-dose-only effect, or another doubt; inactive = no such curve, though single readings can be large or run the other way.
SMILES,PNC assembly inh,ALDH1A1 inh,HPGD inh
CO[C@H]1C[C@@H]2CC[C@@H](C)[C@@](O)(O2)C(=O)C(=O)N2CCCC[C@H]2C(=O)O[C@H](C(C)C[C@H]2CC[C@@H](O)[C@H](OC)C2)CC(=O)[C@H](C)/C=C(\C)[C@@H](O)[C@@H](OC)C(=O)[C@H](C)C[C@H](C)/C=C/C=C/C=C/1C (some centres undefined),x,n,x
C=CC[C@@](C(C)=O)(C(=O)OC)C(NC(=O)OC)c1ccccc1 (some centres undefined),x,n,n
NC(=S)N=Nc1c(O)n(Cc2ccccc2)c2ccccc12,-100,2.5µM,n
Cc1c(C)n(C)c2ccc(C(=O)NCc3cccs3)cc12,-119.3,u,u
CC(C)N(C(=O)CSc1nnnn1C1CCCC1)C(C)C,n,n,n
CN(C)c1ccc(-c2nn3c(-c4ccc(Cl)cc4)nnc3s2)cc1,n,u,x
COc1ccccc1-c1nnc(SC/C(O)=C(\C#N)c2nc3ccccc3[nH]2)n1C1CCCCC1,n,u,35µM
NC(=S)NC(=O)/C=C/c1ccccc1,x,n,x
N#CCCN(C(=O)Nc1ccc(Cl)c(Cl)c1)c1ccccc1,u,u,n
O=C(CNC(=O)c1cccs1)N/N=C/c1ccco1,x,n,x
Cc1ccc(S(=O)(=O)N(CC(=O)O)c2ccc(Cl)cc2)cc1,x,n,n
CC(=O)Nc1ccc(C(=O)CCl)cc1,x,0.045µM,n
CCOC(=O)c1sc(NC(=O)c2ccc(C)o2)nc1C,n,n,20µM
CN(C)c1ccc(C(=O)c2ccc(N(C)C)c3ccccc23)cc1,-103.0,n,n
CCOC(=O)c1c(/N=C/c2ccccc2O)sc2c1CCC2,n,n,x
S=C(NCc1cccnc1)Nc1ccc(Cl)c(Cl)c1,n,u,14µM
CN(Cc1ccon1)Cc1cn(C)nc1-c1cccc(Cl)c1,x,n,x
O=C(N/N=C1/C(=O)c2cccc3cccc1c23)c1ccc(Cl)cc1,n,u,28µM
O=C(NC(c1ccccc1)C(Cl)(Cl)Cl)c1ccccc1 (centres undefined),n,n,n
CN(C)C(=O)COC(=O)c1cccnc1Nc1ccccc1F,n,n,n
COc1cccc(OC)c1C(=O)NC(=S)Nc1cc(-c2nc3ccccc3[nH]2)ccc1Cl,n,22µM,n
N#Cc1cccc(NC(=O)N2CC[C@@]3(CCCNC3)C2)c1,x,u,n
CCOc1ccc(Br)cc1C(=O)Nc1ccc(C(=O)NCC(C)C)cc1,n,n,2µM
CCOC(=O)C1=C(c2ccccc2)N=c2s/c(=C\c3cccc(O)c3)c(=O)n2C1c1cccs1 (centres undefined),n,n,n
CCOc1ccc(C(=O)NCc2ccccn2)cc1,n,n,n
SMILES,PNC assembly inh,ALDH1A1 inh,HPGD inh
O=C(COC(=O)CCC(=O)c1ccc(Cl)cc1)NC1CC1,x,n,x
Cc1onc(-c2c(F)cccc2Cl)c1C(=O)N1CCN(c2ncccn2)CC1,x,n,x
CN(C)CC(C)(C)CNS(=O)(=O)c1cccc(Cl)c1Cl,n,n,n
Cc1scc(C(=O)N2CCN(c3ccc(Cl)cc3)CC2)c1C,x,20µM,x
C/C(CC(=O)Nc1ccc(Cl)c(Cl)c1)=N\NC(=O)C(=O)N1CCCCC1,x,n,x
CCCCNC(=O)c1onc(CSc2ccccc2)c1C(=O)O,n,n,n
Fc1ccccc1CSc1nc2ccccc2[nH]1,u,13µM,20µM
CCN(CC)C(=O)c1cc2cc([N+](=O)[O-])ccc2s1,n,n,28.2µM
COc1ccc(/C(CC2OC(=O)c3ccccc32)=N\NC(N)=O)cc1 (centres undefined),x,n,x
O=C(Nc1ccccc1N1CCOCC1)c1cccs1,n,n,n
CC(C)Cn1nnnc1S(=O)(=O)Cc1cccc(C#N)c1,x,3.55µM,n
CC(C)(C)NC(=O)NC(=O)COC(=O)c1ccc2c(c1)S(=O)(=O)N=C1CCCCCN12,u,u,n
CC(C)(C)NC(=O)Cn1c(SCC(N)=O)nc2ccccc21,n,n,n
CCOc1ccc(NC(=S)Nc2cccc3cnccc23)cc1,n,31.6µM,n
Cc1nc(SCCOc2ccccc2F)[nH]c(=O)c1Cc1ccccc1,x,n,x
Cn1cc(S(=O)(=O)N2CCN(C(=O)c3ccco3)CC2)c(=O)n(C)c1=O,n,n,n
O=C(COc1ncnc2scc(-c3ccc(F)cc3)c12)NCc1ccco1,n,u,n
Cc1ncc(CO)c(CN)c1O,x,n[13.5 µM],n
CC(=O)C1=C(C)NC(SCC(=O)c2ccc(Cl)cc2)=C(C#N)C1CC(C)C (centres undefined),n,14.1µM,n
CCCCC(=O)Nc1ccc(Br)cc1C(=O)O,n,n,n
COc1ccc(C(=O)N2CCC[C@@]3(CCN(Cc4cc(C(F)(F)F)cc(C(F)(F)F)c4)C3)C2)cc1,x,n,n
Cc1cc(C)cc(C(=O)NC(=S)Nc2ccc3c(c2)OCCO3)c1,n,13µM,x
O=C(CN(c1cccc(Cl)c1)S(=O)(=O)c1ccc(Cl)cc1)N1CCc2ccccc2C1,n,n,n
O=C(NCCc1ccccc1)C1CCN(c2ncccn2)CC1,x,n,x
CC(C)Oc1cccc(C(=O)C2CCCN(Cc3cnn(C(C)C)c3)C2)c1 (centres undefined),x,10µM,x
SMILES,PNC assembly inh,ALDH1A1 inh,HPGD inh
CC(C)CNC(=O)c1ccccc1NC(=O)c1ccccc1N(C)S(=O)(=O)c1ccccc1,n,n,n
Cc1noc(/C=C/Nc2ccc(F)cc2F)c1[N+](=O)[O-],x,1.3µM,x
CC(=O)Nc1ccc(NS(C)(=O)=O)cc1,n,n,n
CC(C)(C)c1ccc(C(=O)Nc2ccc(C=C(C#N)C#N)cc2)cc1,-134,4µM,n
O=C(Oc1ccc2c(c1)OCO2)c1cc2c(s1)CCC2,u,n,22µM
Cc1ccc[n+](CC(=O)Nc2ccc([N+](=O)[O-])cc2Cl)c1,u,15.8µM,n
Cc1nc(C(C)NC(=O)CCc2nnc(CCCc3ccccc3)o2)c(C)s1 (centres undefined),x,n,x
CCCN1C(=O)c2cc(C(=O)NCc3cccs3)ccc2C1O (centres undefined),n,u,n
C=CCn1c(CSc2nc3ccccc3s2)n[nH]c1=S,n,11µM,18µM
Cc1n[nH]c(=S)n(/N=C/c2ccccn2)c1=O,n,n,x
COc1cc2[nH]c(=O)n(Cc3ccccc3Cl)c(=O)c2cc1OC,n,u,n
CC1Cc2ccccc2N1C(=O)CSc1nnnn1C1CCCC1 (centres undefined),u,2.5µM,n
COc1ccc(NS(=O)(=O)c2cc(C(=O)O)ccc2C)cc1,n,n,n
COc1ccc(NCc2nnc(SCC(=O)N3CCCc4ccccc43)n2C)cc1,n,3.2µM,n
O=C(O)CSc1ccccn1,u,n,n
CCN(CC)S(=O)(=O)c1ccc(/C=C/C(=O)OCC(=O)N(C(C)C)C(C)C)cc1,x,n,x
CCC(CC)c1nnc(NC(=O)c2cc([N+](=O)[O-])ccc2N2CCCCC2)s1,n,7.9µM,n
COCCN(C(=O)CSc1ncc(C(F)(F)F)cc1Cl)c1c(N)n(Cc2ccccc2)c(=O)[nH]c1=O,x,n,x
C[N+]1(C)CCc2cc3c(cc2[C@@H]1[C@@H]1C(=O)Oc2c1ccc1c2OCO1)OCO3,x,n,n
c1ccc(-c2noc(CN3CCCC(OCc4ccccn4)C3)n2)cc1 (centres undefined),x,n,x
O=C(CSc1nnnn1C1CCCC1)Nc1cccc(NC(=O)c2ccco2)c1,n,u,n
CCOc1ccccc1NC(=O)COC(=O)CC(NC(N)=O)c1ccc(Cl)cc1 (centres undefined),x,n,x
O=C1[C@H]2[C@H]3[C@H](O)[C@H](O)C/C(=N/OCc4ccccc4)[C@H]3CC[C@@H]2C(=O)N1c1cccc(Oc2ccccc2)c1,x,n[13.5 µM],x
